High-throughput results as filed in PubChem.
NPR1 antag – blocks ANP-stimulated signaling of human Npr1 receptor. Potency, µM (top dose mostly 46.3 µM), actives largely listed as inhibitors. actives 1.6% (n = 76,000). P16066. HEK293 hNpr1 GloSensor cGMP, ANP-stimulated luminescence; calls by dose curve; further: nearly all actives have a fitted effect of over 60% in size
Target sequence (P16066 whole entry, looked up): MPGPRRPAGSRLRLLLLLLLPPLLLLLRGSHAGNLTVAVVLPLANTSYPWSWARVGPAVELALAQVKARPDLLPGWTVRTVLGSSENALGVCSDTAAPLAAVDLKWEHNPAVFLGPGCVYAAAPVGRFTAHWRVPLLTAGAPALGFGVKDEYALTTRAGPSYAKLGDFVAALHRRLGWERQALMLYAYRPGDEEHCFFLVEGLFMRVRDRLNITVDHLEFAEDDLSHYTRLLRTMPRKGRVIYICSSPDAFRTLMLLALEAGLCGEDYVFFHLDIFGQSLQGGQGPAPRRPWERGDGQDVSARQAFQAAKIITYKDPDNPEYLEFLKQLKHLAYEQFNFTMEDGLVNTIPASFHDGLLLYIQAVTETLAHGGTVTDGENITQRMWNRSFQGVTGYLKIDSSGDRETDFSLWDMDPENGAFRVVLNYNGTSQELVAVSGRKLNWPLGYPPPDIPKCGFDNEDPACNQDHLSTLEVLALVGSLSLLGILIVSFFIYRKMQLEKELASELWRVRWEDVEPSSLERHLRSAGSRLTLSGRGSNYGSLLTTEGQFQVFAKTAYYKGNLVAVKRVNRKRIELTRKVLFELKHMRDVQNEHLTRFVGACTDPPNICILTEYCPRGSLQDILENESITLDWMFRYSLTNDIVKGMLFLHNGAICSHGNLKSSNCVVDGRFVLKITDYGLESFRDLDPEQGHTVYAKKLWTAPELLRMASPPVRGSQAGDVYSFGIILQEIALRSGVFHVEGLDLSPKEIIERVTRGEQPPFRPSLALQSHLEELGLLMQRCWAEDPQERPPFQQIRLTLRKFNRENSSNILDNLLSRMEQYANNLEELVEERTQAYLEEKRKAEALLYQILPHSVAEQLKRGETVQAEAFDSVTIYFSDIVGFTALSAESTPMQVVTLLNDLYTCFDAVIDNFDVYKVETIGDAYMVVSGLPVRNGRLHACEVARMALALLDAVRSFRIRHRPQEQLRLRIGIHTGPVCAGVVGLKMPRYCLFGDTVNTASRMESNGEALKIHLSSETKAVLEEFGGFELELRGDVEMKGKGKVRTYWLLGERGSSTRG
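HEK293 cells stably expressing human Npr1 and cGMP GloSensor pGS-40F, loaded 2 h with 2% GloSensor reagent, given compound 30 min at room temperature. Luminescence read before and 20 min after 0.1 nM hNppA.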
GPT2 inh – inhibitors of human GPT2 alanine aminotransferase; Q8TD30; Recombinant GPT2, coupled pyruvate oxidase/HRP Amplex Red fluorescence; Potency, µM (doses to about 57.7 µM), most hits filed as inhibitors; actives 0.25% (n = 100,000); AID 1671188; further: nearly all actives have a fitted effect of over 60% in size
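Fluorescence of coupled pyruvate oxidase/HRP/Amplex Red system (50uM Amplex, 30 min, dark) reports pyruvate formed by GPT2. Enzyme reaction: 10ng/uL GPT2, 2mM L-alanine, 250uM a-KG, 30 min room temperature, pH 7.5; 50uM AOA control.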
NIH3T3 tox – cytotoxic compounds in NIH 3T3 cells | NIH 3T3 viability, CellTiter-Glo ATP luminescence, 48-72 h | Potency, µM (series often up to 96.7 µM), most hits filed as inhibitors | actives 4.3% (n = 94,000) | AID 1345082; further: nearly all actives have a fitted effect of over 55% in size
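NIH 3T3 cells at 400 cells/well received 23 nL of compound by pintool and were incubated 48 or 72 h at 37 °C. Viability was read as ATP-coupled CellTiter-Glo luminescence.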
HEK293 tox – kills HEK 293 cells; Potency, µM (top dose mostly 115 µM), actives largely listed as inhibitors; actives 6.6% (n = 94,000); HEK 293 viability, ATP luminescence (CellTiter-Glo), 48-72 h; further: nearly all actives have a fitted effect of over 60% in size
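Viability of HEK 293 cells, plated at 250 cells/well, was judged by cellular ATP after compound treatment for 48 or 72 hr. Luminescence was imaged 10 min after CellTiter-Glo addition at room temperature.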
FLuc inh – inhibitors of firefly (Photinus pyralis) luciferase | P08659 | purified P. pyralis luciferase, luminescence, biochemical | Potency, µM (top dose mostly 115 µM), hits mostly inhibitors | actives 2.5% (n = 76,000); further: nearly all actives have a fitted effect of over 65% in size
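Luminescence read by CCD imager after adding enzyme (10nM final) to wells holding compound, titrated in qHTS. Substrates 10uM each D-luciferin and ATP; buffer 50mM Tris acetate pH 7.5, 10mM Mg acetate, Tween-20, BSA.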
Hits are given with their value. Compounds with a hit are over-represented: about 10% of the library has one in this group of screens. Unless noted, the call rests on the fitted dose curve; in most records, active means well fitted curve in the direction sought with a large enough effect; inconclusive means small, poorly fitted or top-dose-only effect, or another doubt; inactive means no such curve, though single readings can be large; an effect the other way counts as inactive or inconclusive.

What do the screens show for `O=C(c1cccc(Cl)c1)N1CCCN(c2ccnc3ccnn23)CC1`?
GPT2 inh: inactive; NIH3T3 tox: inconclusive; HEK293 tox: inconclusive

What do the screens show for `O=C(NCCc1ccccc1)C1CCCN1Cc1ccc(-c2cncnc2)cc1` (centres undefined)?
GPT2 inh: inactive; NIH3T3 tox: inconclusive; HEK293 tox: inconclusive

How did O=C(NCc1ccc(F)cc1)C1CCCN(Cc2cccc(-c3ccc(F)cc3F)c2)C1 (centres undefined) do in these assays?
GPT2 inh: inactive; NIH3T3 tox: 45µM; HEK293 tox: inconclusive

Results for CS(=O)(=O)N(Cc1ccccn1)C1CN(C(=O)c2ccoc2)C1 ?
GPT2 inh: inconclusive; NIH3T3 tox: inactive; HEK293 tox: inactive

Results for O=C(NCc1ccccc1)c1nc2sccn2c1-c1cccc(C(F)(F)F)c1 ?
GPT2 inh: inactive; NIH3T3 tox: inactive; HEK293 tox: inactive

What do the screens show for `Cn1nc(C2CCN(C(=O)c3ccccc3)CC2)c2c1CCOC2`?
NPR1 antag: inactive; GPT2 inh: inactive; NIH3T3 tox: inactive; HEK293 tox: inactive; FLuc inh: inactive

What do the screens show for `CN(Cc1ccc(F)cc1)Cc1ccc(-c2ccccc2)cc1`?
NPR1 antag: inactive; GPT2 inh: inactive; NIH3T3 tox: inactive; HEK293 tox: inactive; FLuc inh: inactive

What do the screens show for `COc1ccccc1-c1cccc(C(=O)N2CCN(C(=O)N(C)C)CC2)c1`?
GPT2 inh: inactive; NIH3T3 tox: inactive; HEK293 tox: inconclusive

Results for O=C(c1cc(C(F)(F)F)[nH]n1)N1CC[C@@H](c2ccc(F)cc2)[C@H](O)C1 ?
NPR1 antag: inactive; GPT2 inh: inactive; NIH3T3 tox: inactive; HEK293 tox: inconclusive; FLuc inh: inactive

How did O=C(Cc1ccccc1)N1C[C@@H](CO)[C@@H]2Oc3c(F)cccc3[C@@H]21 do in these assays?
NIH3T3 tox: inactive; HEK293 tox: inconclusive

Results for Cc1nccn1CCN(C)Cc1cc2n(n1)CCNC2 ?
NPR1 antag: inactive; GPT2 inh: inactive; NIH3T3 tox: inactive; HEK293 tox: inactive; FLuc inh: inactive

What do the screens show for `CSc1ccc(-c2cccc(C(=O)NCC(=O)N3CCN(c4ncccn4)CC3)c2)cc1`?
GPT2 inh: inactive; NIH3T3 tox: inconclusive; HEK293 tox: 22.4µM

Results for CC(C)C(=O)N[C@H]1C[C@@H](Cc2cc(CN3CCOCC3)on2)C1(C)C ?
NPR1 antag: inactive; GPT2 inh: inactive; NIH3T3 tox: inactive; HEK293 tox: inactive; FLuc inh: inactive

How did Cc1cccc(-c2cccc(CN3CCC(N[S+](=O)([O-])c4ccccc4)CC3)c2)c1 do in these assays?
GPT2 inh: inactive; NIH3T3 tox: 25µM; HEK293 tox: 28µM

What do the screens show for `CC(C)CNC(=O)c1ccc2nnc(-c3cc(C(F)(F)F)cc(C(F)(F)F)c3)n2c1`?
GPT2 inh: inactive; NIH3T3 tox: inconclusive; HEK293 tox: inconclusive

What do the screens show for `Cc1ccc(NC(=O)N2CCc3c(C(=O)NC(C)c4cccnc4)cccc32)cc1` (centres undefined)?
NPR1 antag: 4.5µM; GPT2 inh: inactive; NIH3T3 tox: inconclusive; HEK293 tox: inconclusive; FLuc inh: 0.4µM

Results for Cc1cccc(NC(=O)c2ccc3c(c2)N(C)C2CCCCCN2C3=O)c1 (centres undefined) ?
NPR1 antag: inactive; GPT2 inh: inactive; NIH3T3 tox: inconclusive; HEK293 tox: inconclusive; FLuc inh: 35.5µM

How did CC(C)(Oc1nn(Cc2cccc(Cl)c2)c2ccccc12)C(=O)NC1CCC(O)CC1 (centres undefined) do in these assays?
NPR1 antag: inactive; GPT2 inh: inactive; NIH3T3 tox: inconclusive; HEK293 tox: inconclusive; FLuc inh: inactive

What do the screens show for `CCOCC(=O)Nc1nn(-c2ccc(F)cc2)c2cccc(N3CCOC3=O)c12`?
NPR1 antag: inactive; GPT2 inh: inactive; NIH3T3 tox: inactive; HEK293 tox: inconclusive; FLuc inh: 35µM

Results for CCc1ccccc1S(=O)(=O)N1CCN(C2CCN(CCC(C)C)C2=O)CC1 (centres undefined) ?
NPR1 antag: inactive; GPT2 inh: inactive; NIH3T3 tox: inconclusive; HEK293 tox: inconclusive; FLuc inh: inactive

How did O=C(NCc1ccccc1)C1=NO[C@@H]2CN(Cc3cccc(F)c3F)C[C@H]12 do in these assays?
NPR1 antag: inactive; GPT2 inh: inactive; NIH3T3 tox: inactive; HEK293 tox: inconclusive; FLuc inh: inactive

Results for O=C(Cc1cccs1)NC1CCCc2c1[nH]c1c(Cl)cccc21 (centres undefined) ?
NPR1 antag: inactive; GPT2 inh: inactive; NIH3T3 tox: 32µM; HEK293 tox: inconclusive; FLuc inh: inactive

What do the screens show for `CCC(=O)N1CCc2c(C(=O)NCc3cccnc3)cccc21`?
NPR1 antag: inactive; GPT2 inh: inactive; NIH3T3 tox: inactive; HEK293 tox: inactive; FLuc inh: inactive

Results for Cn1cc(-c2cc3c(ccn3Cc3ccncc3)c(N3CCOCC3)n2)cn1 ?
NPR1 antag: inactive; GPT2 inh: inactive; NIH3T3 tox: inconclusive; HEK293 tox: inactive; FLuc inh: inactive

How did C[C@@H](NC(=O)C[C@@H]1c2nc(NC(=O)CC(C)(C)C)sc2C[C@@H]2[C@](C)(CO)[C@H](O)CC[C@]21C)c1ccccc1 do in these assays?
NPR1 antag: inactive; GPT2 inh: inactive; NIH3T3 tox: inconclusive; HEK293 tox: 39.8µM; FLuc inh: inactive

Results for CC1=C[C@@H](CNC(=O)c2cnccn2)[C@H](C(C)C)C[C@H]1Cc1nc2ccc(C)cc2[nH]1 ?
NPR1 antag: inconclusive; GPT2 inh: inactive; NIH3T3 tox: inconclusive; HEK293 tox: 32µM; FLuc inh: inactive

What do the screens show for `Cc1ccc([S+](=O)([O-])N2CCC(C(=O)N3CCC(c4nc5ncccc5[nH]4)CC3)C2)cc1` (centres undefined)?
GPT2 inh: inactive; NIH3T3 tox: inactive; HEK293 tox: inactive

How did COc1ccc(C(=O)N2CC(CNC(=O)N3CCCC3)C3(CCOCC3)C2)cc1 (centres undefined) do in these assays?
GPT2 inh: inactive; NIH3T3 tox: inactive; HEK293 tox: inactive

Results for Cc1oc2c(c1C(=O)N(C)C)CN(S(=O)(=O)c1ccccc1)CC2 ?
NPR1 antag: inactive; GPT2 inh: inconclusive; NIH3T3 tox: inactive; HEK293 tox: inactive; FLuc inh: inactive

Results for CCOc1ccc(C2Cn3nnc(-c4nc(-c5ccccc5)no4)c3CO2)cc1 (centres undefined) ?
NPR1 antag: inactive; GPT2 inh: inactive; NIH3T3 tox: inactive; HEK293 tox: inactive; FLuc inh: 8.9µM
